TLR9-MyD88 inh: blocks human TLR9 binding to MyD88; Q9NR96+Q99836; CHO BLA complementation TLR9-MyD88, CCF4 FRET ratio; inhibition, % at 4.98 µM; hit rate 0.21% among 340,000; AID 504734;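 active = inhibition above the mean over all tested compounds plus 3 SD, cut at about 21% in these data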
NOD2-RIPK2 inh: blocks binding of human NOD2 to RIPK2; CHO BLA complementation NOD2-RIPK2, CCF4 ratio; inhibition, % at 4.98 µM; hit rate 0.38% among 360,000; AID 624267; in the data active = inhibition above about 21%
Myeloid diff 2: compounds promoting myeloid differentiation; ER-HoxA9 myeloid progenitors, lysozyme-GFP differentiation, flow cytometry; calls only at 10 µM; hit rate 1% among 360,000; AID 624256;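 active = normalized GFP-positive differentiation at or above the plate's own cutoff, the solvent-only control mean plus 3 SD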;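 note: cells exposed to compound for four days before flow analysis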
ABCB6 inh 2: inhibitors of human ABC transporter ABCB6. Q9NP58. K562-ABCB6 porphyrin accumulation, flow cytometry, 1 h; hits give low values. fluorescence ratio to DMSO, % at 10 µM. hit rate 0.19% among 360,000. AID 602162;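 active = fluorescence ratio to DMSO below 75%, the collection mean minus 3 SD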;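 note: signal is porphyrin accumulated inside mitochondria; lower ratio means ABCB6 inhibition with less porphyrin fluorescence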
TLR4-MyD88 BLA: inhibitors of human TLR4-MyD88 binding | O00206+Q99836 | HeLa CL3-4 TLR4/MyD88 BLA complementation, FRET ratio | inhibition, % at 8.4 µM | hit rate 0.18% among 200,000; in the data active = inhibition above about 25%
Myeloid diff: myeloid differentiation induction. ER-HoxA9 myeloid progenitors, GFP/Mac1 double-positive flow. hit rate 2% among 2,300. calls only. AID 651706. shares compounds with Myeloid diff 2;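 active = share of green or green-and-red cells above 9 and 9% in run 1 or 4 and 3% in run 2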
GFP autofluor: counter-screen for myeloid differentiation promoters: compound fluorescence; shares compounds with Myeloid diff 2; ER-HoxA9 myeloid progenitors, no estrogen, GFP autofluorescence flow cytometry; vehicle wells 0%, positive control 100%; fluorescence response, % (test concentration not listed); hit rate 7.4% among 2,300;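 active = over 5% cells positive for green fluorescent reporter, or over 2% positive for both it and APC stain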
Each line names hits and unclear results; the compound was inactive in the other large screens (follow-up assays come after a bar, where shown). Only some compounds are listed: those with a hit (about 1.7% of all), similar ones and a draw of the others.

Oc1ccccc1N=Cc1sc2ccccc2c1Cl	Myeloid diff 2 active | Myeloid diff inactive | GFP autofluor inactive
COc1ccc2c(c1)OC[C@H]1[C@H]2N2C(=O)c3cc(OC)ccc3NC(=O)[C@@]2(C)[C@H]1c1ccccc1	none (no result: TLR4-MyD88 BLA) | Myeloid diff inactive | GFP autofluor inactive
Cn1nc(-c2ccc(Cl)cc2)c2cc(C(=O)NCCN3CCOCC3)sc21	none
CCC1(CC)NC(=O)N(CC(=O)OCC(=O)Nc2cc(C)ccc2C)C1=O	Myeloid diff 2 active | Myeloid diff inactive | GFP autofluor inactive
COc1ccccc1OCc1ccc(C(=O)NN)cc1	none | Myeloid diff inactive | GFP autofluor inactive
CCOc1ncccc1C(=O)OCc1csc(CC(=O)Nc2ccccc2C)n1	none (no result: TLR4-MyD88 BLA)
CCn1nnnc1SCC(=O)N1CCCc2ccccc21	none | Myeloid diff inactive | GFP autofluor inactive
COC(=O)c1ccc(NC(=S)NC2CCCCC2C)cc1 (centres undefined)	Myeloid diff 2 active | Myeloid diff inactive | GFP autofluor inactive
O=C(Cn1c(NCCO)nc2ccccc21)Nc1ccc2c(c1)OCCCO2	none (no result: TLR4-MyD88 BLA)
O=C(CN1C(=O)NC2(CCCC2)C1=O)Nc1cccc(Cl)c1	none (no result: TLR4-MyD88 BLA)
Cc1ccc(C)c(NC(=O)CS(=O)(=O)c2cn(C)c3ccccc23)c1	none | Myeloid diff inactive | GFP autofluor inactive
COc1ccc(N(CC(=O)Nc2cc(OC)ccc2OC)S(C)(=O)=O)cc1	none | Myeloid diff inactive | GFP autofluor inactive
Cc1ccccc1S(=O)(=O)c1cc2ccccc2nc1N	none | Myeloid diff inactive | GFP autofluor inactive
CCN(CC)c1ncnc2c1ncn2[C@H]1CN(Cc2ccc(F)cc2)C[C@@H](CO)O1	none (no result: TLR9-MyD88 inh, TLR4-MyD88 BLA)
O=C(Nc1cccc2ccccc12)/C(=C\c1cccc([N+](=O)[O-])c1)NC(=O)c1cccs1	Myeloid diff 2 active | Myeloid diff inactive | GFP autofluor inactive
COc1cc(S(=O)(=O)N2CCC(c3nc4ccccc4s3)CC2)ccc1S(=O)(=O)NC1CCCC1	none
CCOC1=C/C(=C/c2c(N)n3nc(-c4ccccc4)sc3nc2=O)C=CC1=O	Myeloid diff 2 active (no result: TLR9-MyD88 inh) | Myeloid diff inactive | GFP autofluor 5.2
N#Cc1c(N)n(-c2cccc(C(=O)O)c2)c2nc3ccccc3nc12	Myeloid diff 2 active (no result: TLR4-MyD88 BLA) | Myeloid diff inactive | GFP autofluor inactive
Cc1ccc(OCC(=O)NCCNC(=O)c2ccc(C)nc2)cc1	none (no result: TLR4-MyD88 BLA)
COc1ccc2[nH]c3nc(SCC(=O)NNC(=O)c4ccc(OC)c(OC)c4)nnc3c2c1	none | Myeloid diff inactive | GFP autofluor inactive
CCCc1c(NC(=O)Nc2ccc(F)cc2)cnn1-c1ccccc1	Myeloid diff 2 active (no result: TLR4-MyD88 BLA) | Myeloid diff inactive | GFP autofluor inactive
O=C(Cc1ccccc1)N/N=C/c1ccc(-c2ccc([N+](=O)[O-])cc2)o1	Myeloid diff 2 active | Myeloid diff inactive | GFP autofluor inactive
CCOC(=O)Cn1c2c(c(=N)c3ccccc31)CCC2	Myeloid diff 2 active | Myeloid diff inactive | GFP autofluor inactive
CCn1c(COc2ccccc2C)nnc1SCC(=O)Nc1cc(C)on1	Myeloid diff 2 active | Myeloid diff inactive | GFP autofluor inactive
COC(=O)c1ccc(CSC(=N)N)o1	none
CN(Cc1ccccc1F)C(=O)c1ccc2c(=O)n3c(nc2c1)CCC3	none (no result: TLR4-MyD88 BLA)
COc1cc(CC(=O)OCC(=O)c2c[nH]c3ccccc23)cc(OC)c1OC	none (no result: TLR4-MyD88 BLA) | Myeloid diff inactive | GFP autofluor 9.7
COc1ccc(C(=O)N2CCC(n3nccc3NC(=O)C3CCOC3)CC2)cc1 (centres undefined)	none (no result: TLR4-MyD88 BLA)
CC1(C(=O)NC2CCCCC2)CCC(=O)N1Cc1cccs1 (centres undefined)	none | Myeloid diff inactive | GFP autofluor inactive
Cc1ccc(CCNC(=O)CCS(=O)(=O)c2cc3c(cc2C)NC(=O)CO3)cc1	none (no result: TLR4-MyD88 BLA) | Myeloid diff inactive | GFP autofluor inactive
CCOC(=O)c1c(NC(=O)c2nn(CC)cc2Br)c(C#N)cn1-c1ccccc1	Myeloid diff 2 active | Myeloid diff active | GFP autofluor inactive
O=[N+]([O-])c1ccc(-c2cn3nc(-c4ccccc4)c(-c4ccccc4)nc3n2)cc1	none (no result: TLR9-MyD88 inh, TLR4-MyD88 BLA)
CCC(=Nc1ccccc1O)C1=C(O)CC(c2ccccc2)CC1=O (centres undefined)	none (no result: TLR4-MyD88 BLA) | Myeloid diff inactive | GFP autofluor 6.6
COc1ccc(/C=N/Nc2c(Cl)cc(Cl)cc2Cl)cc1CN1CCOCC1	none | Myeloid diff inactive | GFP autofluor inactive
COC(=O)[C@H](CCSC)NC(=O)NCc1cccs1	none | Myeloid diff inactive | GFP autofluor inactive
COc1ccc([C@H]2C[C@@H](O)[C@H](n3cc(-c4ccc(F)cc4)nn3)CN2CC2CCCCC2)cc1	none (no result: TLR4-MyD88 BLA) | Myeloid diff inactive | GFP autofluor inactive
Cc1cc(C(=O)CN2C(=O)C(=O)N(Cc3ccco3)C2=O)c(C)n1CCc1ccc(F)cc1	none (no result: TLR4-MyD88 BLA) | Myeloid diff inactive | GFP autofluor inactive
Cc1ccc(-c2cc(C(=O)N(C)CC(=O)Nc3ccccc3Br)c3ccccc3n2)o1	none (no result: TLR4-MyD88 BLA)
COc1ccc(/C=C2\C(=O)NC(=S)N2C(=O)c2ccc(F)cc2)cc1	none
CCc1ccc2c(c1)NC(=O)C2(C)Cc1ccc(F)cc1 (centres undefined)	none (no result: TLR9-MyD88 inh, TLR4-MyD88 BLA)
CSc1nsc(N/N=C/c2ccc3c(c2)OCO3)c1C#N	none
COc1ccccc1C(=O)NC(=O)COC(=O)c1ccc([N+](=O)[O-])cc1	none (no result: TLR4-MyD88 BLA)
COC(=O)c1ccc2c(c1)NC1=C(C(=O)CC(C)(C)C1)C(c1ccncc1)N2 (centres undefined)	Myeloid diff 2 active | Myeloid diff inactive | GFP autofluor inactive
C[C@H](NC(=O)C1CCN(S(=O)(=O)c2ccccc2)CC1)C(=O)NCc1ccccn1	none (no result: TLR4-MyD88 BLA)
C=CC[C@H](CC(=O)OC(C)(C)C)C(=O)OC[C@@H]1CCCN1C(=O)[C@H](CC=C)CC(=O)N[C@H](CO)Cc1ccccc1	none (no result: TLR4-MyD88 BLA)
CCC(C)/C(C)=N/NC(=O)c1ccc(CSc2nc3ccccc3s2)cc1 (centres undefined)	none | Myeloid diff inactive | GFP autofluor 6.1
Cc1ccc(S(=O)(=O)c2nc(S(C)(=O)=O)sc2N2CCOCC2)cc1	none (no result: TLR4-MyD88 BLA) | Myeloid diff inactive | GFP autofluor inactive
Cc1onc(-c2ccccc2Cl)c1C(=O)N1C=CC(C(F)(F)Cl)=NCC1	Myeloid diff 2 active | Myeloid diff inactive | GFP autofluor inactive
CC(C)(CN1CCCC1)NS(=O)(=O)c1ccccc1	none (no result: TLR4-MyD88 BLA) | Myeloid diff inactive | GFP autofluor inactive
COc1ccc(CCNC(=O)c2ccn[nH]2)cc1OC	Myeloid diff 2 active | Myeloid diff inactive | GFP autofluor inactive
COc1ccccc1N(CC(=O)NCC1CCCO1)C(=O)CNS(=O)(=O)c1ccc(Cl)cc1 (centres undefined)	none (no result: TLR4-MyD88 BLA)
CO/N=C(\CS(=O)(=O)Cc1ccc(OC)cc1)c1ccc(Cl)cc1	none | Myeloid diff inactive | GFP autofluor inactive
O=C(O)c1ccc(Nc2ncnc3scc(-c4ccccc4)c23)cc1	Myeloid diff 2 active | Myeloid diff inactive | GFP autofluor inactive

Compound activity (PubChem)
